Test results taken from PubChem BioAssay (NCI).
Compounds without any hit were thinned out: in the full panel of roughly 83,000, 20% have a hit.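 Values shown are percent growth following 48 h exposure of cells in 96-well plates to a single concentration of compound; below 10 was considered active.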 A number with no mark means an inactive call. Activity calls are given as the source filed them.

Key:
Experiment in all cases: NCI-60 one-dose screen, 48 h (100 = growth as untreated, 0 = no growth, -100 = all killed)
Details in all cases: 10 µM
[1] = tested on: K-562 leukemia
[2] = tested on: MALME-3M melanoma
[3] = tested on: MDA-MB-231 breast
[4] = tested on: RXF 393 renal
[5] = tested on: SF-268 CNS
[6] = tested on: SF-295 CNS
[7] = tested on: SF-539 CNS
[8] = tested on: M14 melanoma
[9] = tested on: HCT-15 colon
[10] = tested on: HT29 colon
[11] = tested on: SNB-75 CNS
[12] = tested on: SNB-19 CNS
[13] = tested on: U251 CNS
[14] = tested on: PC-3 prostate
[15] = tested on: SK-MEL-5 melanoma
[16] = tested on: LOX IMVI melanoma
[17] = tested on: SK-MEL-28 melanoma
[18] = tested on: SK-MEL-2 melanoma
[19] = tested on: UACC-62 melanoma
[20] = tested on: UACC-257 melanoma

With `CCCCN(CCCC)c1cc(C(=O)CCCCCN)c2ccccc2n1` the growth [1] was -67.9% (active), the growth [2] was -74.4% (active) and the growth [3] was 78.3%. The growth [4] was 82.5%, the growth [5] was -58% (active) and the growth [6] was -62.3% (active). The growth [7] was 83.6%, the growth [8] was 14.4% and the growth [9] was 60.1%. For the same compound, the growth [10] was -38% (active), the growth [11] was 105% and the growth [12] was 105%. The growth [13] was -77.9% (active), the growth [14] was -93.2% (active) and the growth [15] was 98.3%. The growth [16] was -18% (active), the growth [17] was 118% and the growth [18] was 87.9%.
`NC(=O)CC1(c2ccccc2)CCCCC1` was tested, and the growth [1] was 92.3%, the growth [2] was 93.8% and the growth [3] was 105%. For the same compound, the growth [4] was 114%, the growth [5] was 98.5% and the growth [6] was 103%. For the same compound, the growth [7] was 104%, the growth [8] was 96% and the growth [9] was 101%. It also gave a growth [10] of 104%, a growth [11] of 95.3% and a growth [12] of 105%. The growth [13] was 102%, the growth [14] was 99.4% and the growth [15] was 106%. It also gave a growth [19] of 107%, a growth [16] of 96.1% and a growth [17] of 110%. The growth [18] was 102%.
For `CC12O[C@H](C[C@@H](OC(=O)c3ccccc3)[C@H]1O)n1c3ccccc3c3c4c(c5c6ccccc6n2c5c31)C(=O)NC4=O`, the growth [1] was 71%, the growth [2] was 46.4% and the growth [3] was 53.3%. The growth [4] was 15.6%, the growth [5] was 61.4% and the growth [6] was 45.8%. The growth [7] was 86.6%, the growth [8] was 44.4% and the growth [9] was 77.7%. The growth [10] was 78.5%, the growth [11] was 45.7% and the growth [12] was 101%. The growth [13] was 77.1%, the growth [14] was 42.5% and the growth [15] was 48.6%. The growth [19] was 55%, the growth [16] was 72.7% and the growth [17] was 90.4%. For the same compound, the growth [18] was 54.2%.
Work on `CCN(CC)CCNc1ccc(CO)c2oc3cc(Cl)ccc3c(=O)c12` yielded a growth [1] of 81.8%, a growth [2] of 112% and a growth [3] of 83.7%. The growth [4] was 73.3%, the growth [6] was 97.9% and the growth [7] was 88.8%. The growth [20] was -0.905% (active), the growth [8] was 60.3% and the growth [9] was 81%. The growth [10] was 52.8%, the growth [11] was 69.7% and the growth [12] was 97%. The growth [13] was 79.7%, the growth [14] was 77.4% and the growth [15] was 53.9%. It also gave a growth [19] of 73.1%, a growth [16] of 70.5% and a growth [17] of 97.8%. For the same compound, the growth [18] was 128%.
`COc1ccc(-c2nc3ccccn3c2-c2nnc(-c3cc(OC)c(OC)c(OC)c3)o2)cc1` was tested, and the growth [1] was 102%, the growth [2] was 51.5% and the growth [3] was 46.9%. It also gave a growth [4] of 74.3%, a growth [6] of 64.9% and a growth [7] of 52.8%. The growth [20] was 84.2%, the growth [8] was 75.7% and the growth [9] was 71.6%. It also gave a growth [11] of 59.9%, a growth [12] of 44.5% and a growth [14] of 98.2%. It also gave a growth [15] of 44.7%, a growth [19] of 68.5% and a growth [16] of 78.1%. The growth [17] was 83.6% and the growth [18] was 92.1%.
In the case of `CN(C)CCNC(=O)c1cccn2c(=O)c3cc4ccccc4cc3nc12`, the growth [1] is reported as 4.58% (active), the growth [2] is reported as -45.2% (active) and the growth [3] is reported as 22%. For the same compound, the growth [4] was -89.5% (active), the growth [5] was -14.9% (active) and the growth [6] was -19.7% (active). For the same compound, the growth [7] was 1.59% (active), the growth [8] was -63.7% (active) and the growth [9] was 12.7%. The growth [10] was -60.7% (active), the growth [11] was -72.7% (active) and the growth [12] was 17.6%. The growth [13] was -11.1% (active), the growth [14] was -16.6% (active) and the growth [15] was -20.3% (active). For the same compound, the growth [19] was -56% (active), the growth [16] was 1.07% (active) and the growth [17] was -25.8% (active). The growth [18] was -65.9% (active).
`O=C(CC(C(=O)c1ccccc1)N1CCOCC1)c1ccccc1` (stereo not given) gave a growth [1] of 40.5%, a growth [2] of 101% and a growth [3] of 92.7%. For the same compound, the growth [5] was 97.6%, the growth [6] was 92.9% and the growth [7] was 96.7%. It also gave a growth [20] of 93.8%, a growth [8] of 101% and a growth [9] of 85%. The growth [10] was 92.4%, the growth [11] was 101% and the growth [12] was 95.6%. It also gave a growth [13] of 88%, a growth [14] of 99.4% and a growth [15] of 95.5%. It also gave a growth [19] of 87.7%, a growth [16] of 88.4% and a growth [17] of 92.2%. The growth [18] was 102%.
Compound `COc1ccc(NC(=O)Cc2nc3nc4sc(C)c(C)c4c(=O)n3[nH]2)cc1` has a growth [1] of 109%, a growth [2] of 89.2% and a growth [3] of 108%. It also gave a growth [5] of 109%, a growth [6] of 91.3% and a growth [7] of 103%. It also gave a growth [20] of 101%, a growth [8] of 103% and a growth [9] of 99.7%. The growth [10] was 94.1%, the growth [11] was 101% and the growth [13] was 91.2%. It also gave a growth [14] of 95.9%, a growth [15] of 86.7% and a growth [19] of 107%. For the same compound, the growth [16] was 89.7%, the growth [17] was 115% and the growth [18] was 103%.
`COc1cc(C(=C2O[C@@H]([C@H]3COC(C)(C)O3)[C@H]3OC(C)(C)O[C@@H]23)c2cc(OC)c(OC)c(OC)c2)cc(OC)c1OC` showed a growth [1] of 91.8%, a growth [2] of 123% and a growth [3] of 91.6%. It also gave a growth [5] of 113%, a growth [6] of 110% and a growth [7] of 111%. For the same compound, the growth [20] was 105%, the growth [8] was 106% and the growth [9] was 103%. It also gave a growth [11] of 99.8%, a growth [12] of 109% and a growth [13] of 107%. For the same compound, the growth [14] was 90%, the growth [15] was 105% and the growth [19] was 100%. The growth [16] was 99.1% and the growth [18] was 158%.
